From PubChem BioAssay AID1159580 (chemical genetic matrix, 2015)
In all, about 5,500 compounds went through this assay and about 2,000 (36%) were called active. Not shown: some 18% with an inconclusive outcome. No stated cut-off is given here; in the data, active means normalized growth mostly below about 0.91 (no sharp cut-off); inconclusive means no clear call, values can overlap the other calls; inactive means mostly above about 0.92. The list shows a part of the results.

Assay: chemical genetic growth profiling, strain panel (AID 1159580);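 further: tested at 20 µM; growth read once vehicle control cultures reached saturation at 30 °C; 1 = growth at the plate median or of vehicle wells; lower values mean less growth of the strain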
Settings: growth OD

Measured: normalized growth

CC(C(=O)O)c1ccc(-c2ccccc2)c(F)c1 (configuration not stated)
active: S. cerevisiae deletion strains, locus YJR066W, strain TOR1, hits give low values 0.762 | S. cerevisiae deletion strains, locus YKL068W, hits give low values 0.912 | S. cerevisiae deletion strains, locus YKL085W, strain MDH1 (second series), hits give low values 0.919 | S. cerevisiae deletion strains, locus YKL085W, strain MDH1, hits give low values 0.919 | S. cerevisiae deletion strains, locus YKR001C, strain vps1, hits give low values 0.827 | S. cerevisiae deletion strains, locus YLR113W, strain HOG1, hits give low values 0.62 | S. cerevisiae deletion strains, locus YLR262C, strain YPT6 (second series), hits give low values 0.846 | S. cerevisiae deletion strains, locus YNL183C, strain NPR1, hits give low values 0.783 | S. cerevisiae deletion strains, locus YNL248C, strain rpa49, hits give low values 0.817 | S. cerevisiae deletion strains, locus YNL271C, strain bni1, hits give low values 0.888 | S. cerevisiae deletion strains, locus YNL298W, strain CLA4, hits give low values 0.792 | S. cerevisiae deletion strains, locus YOR231W, strain MKK1, hits give low values 0.732 | S. cerevisiae deletion strains, locus YPL256C, strain CLN2, hits give low values 0.736 | S. cerevisiae deletion strains, locus YPR141C, strain kar3, hits give low values 0.913
inactive: S. cerevisiae deletion strains, locus YJR043C, strain POL32, hits give low values 0.979 | S. cerevisiae deletion strains, locus YJR075W, strain HOC1, hits give low values 0.978 | S. cerevisiae deletion strains, locus YKL009W, strain mrt4, hits give low values 0.899 | S. cerevisiae deletion strains, locus YKL160W, strain elf1, hits give low values 1.03 | S. cerevisiae deletion strains, locus YKR026C, strain gcn3, hits give low values 0.977 | S. cerevisiae deletion strains, locus YKR091W, strain srl3, hits give low values 0.988 | S. cerevisiae deletion strains, locus YLL001W, strain dnm1, hits give low values 1.02 | S. cerevisiae deletion strains, locus YLL026W, hits give low values 0.987 | S. cerevisiae deletion strains, locus YLL041C, strain sdh2, hits give low values 0.97 | S. cerevisiae deletion strains, locus YLR027C, strain aat2, hits give low values 0.976 | S. cerevisiae deletion strains, locus YLR039C, strain RIC1, hits give low values 0.79 | S. cerevisiae deletion strains, locus YLR058C, strain SHM2, hits give low values 0.99 | S. cerevisiae deletion strains, locus YLR102C, strain apc9, hits give low values 0.954 | S. cerevisiae deletion strains, locus YLR221C, strain rsa3, hits give low values 1 | S. cerevisiae deletion strains, locus YLR258W, strain gsy2, hits give low values 0.983 | S. cerevisiae deletion strains, locus YLR262C, strain YPT6, hits give low values 0.773 | S. cerevisiae deletion strains, locus YLR268W, strain sec22, hits give low values 0.955 | S. cerevisiae deletion strains, locus YLR320W, strain mms22, hits give low values 1.05 | S. cerevisiae deletion strains, locus YLR330W, strain CHS5, hits give low values 0.969 | S. cerevisiae deletion strains, locus YLR342W, strain FKS1 (second series), hits give low values 0.936 | S. cerevisiae deletion strains, locus YLR342W, strain FKS1, hits give low values 0.984 | S. cerevisiae deletion strains, locus YLR357W, strain rsc2, hits give low values 1.01 | S. cerevisiae deletion strains, locus YLR370C, strain arc18, hits give low values 0.989 | S. cerevisiae deletion strains, locus YLR371W, strain rom2, hits give low values 0.996 | S. cerevisiae deletion strains, locus YLR384C, strain iki3, hits give low values 1.01 | S. cerevisiae deletion strains, locus YLR418C, strain cdc73, hits give low values 1.01 | S. cerevisiae deletion strains, locus YML016C, strain PPZ1, hits give low values 0.981 | S. cerevisiae deletion strains, locus YML032C, strain rad52, hits give low values 0.951 | S. cerevisiae deletion strains, locus YML120C, strain ndi1, hits give low values 0.996 | S. cerevisiae deletion strains, locus YML124C, strain tub3, hits give low values 0.96 | S. cerevisiae deletion strains, locus YMR058W, strain fet3, hits give low values 0.994 | S. cerevisiae deletion strains, locus YMR078C, strain ctf18, hits give low values 0.94 | S. cerevisiae deletion strains, locus YMR125W, strain sto1, hits give low values 1 | S. cerevisiae deletion strains, locus YMR129W, hits give low values 0.968 | S. cerevisiae deletion strains, locus YMR205C, strain PFK2, hits give low values 1.03 | S. cerevisiae deletion strains, locus YMR223W, strain ubp8, hits give low values 1.02 | S. cerevisiae deletion strains, locus YMR231W, strain pep5, hits give low values 0.969 | S. cerevisiae deletion strains, locus YMR307W, strain GAS1, hits give low values 0.938 | S. cerevisiae deletion strains, locus YNL067W, strain RPL9B, hits give low values 0.974 | S. cerevisiae deletion strains, locus YNL071W, strain lat1, hits give low values 0.985 | S. cerevisiae deletion strains, locus YNL209W, strain ssb2, hits give low values 1.01 | S. cerevisiae deletion strains, locus YNL233W, strain BNI4, hits give low values 0.991 | S. cerevisiae deletion strains, locus YNL250W, strain rad50, hits give low values 0.908 | S. cerevisiae deletion strains, locus YNL307C, strain MCK1, hits give low values 0.947 | S. cerevisiae deletion strains, locus YNL322C, strain KRE1 (second series), hits give low values 0.964 | S. cerevisiae deletion strains, locus YNL322C, strain KRE1, hits give low values 0.975 | S. cerevisiae deletion strains, locus YNR049C, strain mso1, hits give low values 0.981 | S. cerevisiae deletion strains, locus YNR052C, strain pop2, hits give low values 0.952 | S. cerevisiae deletion strains, locus YOL012C, strain htz1 1.06 | S. cerevisiae deletion strains, locus YOL147C, strain pex11, hits give low values 0.969 | S. cerevisiae deletion strains, locus YOR001W, strain rrp6, hits give low values 0.95 | S. cerevisiae deletion strains, locus YOR061W, strain CKA2, hits give low values 0.973 | S. cerevisiae deletion strains, locus YOR069W, strain VPS5, hits give low values 0.994 | S. cerevisiae deletion strains, locus YOR070C, strain gyp1, hits give low values 1 | S. cerevisiae deletion strains, locus YOR080W, strain dia2, hits give low values 1.01 | S. cerevisiae deletion strains, locus YOR083W, strain WHI5, hits give low values 1.03 | S. cerevisiae deletion strains, locus YOR106W, strain vam3, hits give low values 0.994 | S. cerevisiae deletion strains, locus YOR136W, strain idh2, hits give low values 0.989 | S. cerevisiae deletion strains, locus YOR144C, strain elg1, hits give low values 0.965 | S. cerevisiae deletion strains, locus YOR184W, strain ser1, hits give low values 0.972 | S. cerevisiae deletion strains, locus YOR265W, strain rbl2, hits give low values 1 | S. cerevisiae deletion strains, locus YOR270C, strain vph1, hits give low values 1.05 | S. cerevisiae deletion strains, locus YOR290C, strain snf2, hits give low values 0.97 | S. cerevisiae deletion strains, locus YOR316C, strain cot1, hits give low values 0.965 | S. cerevisiae deletion strains, locus YPL051W, strain arl3, hits give low values 0.981 | S. cerevisiae deletion strains, locus YPL078C, strain atp4, hits give low values 1 | S. cerevisiae deletion strains, locus YPL106C, strain sse1, hits give low values 1.05 | S. cerevisiae deletion strains, locus YPL240C, strain hsp82, hits give low values 0.985 | S. cerevisiae deletion strains, locus YPR119W, strain clb2, hits give low values 0.95 | S. cerevisiae deletion strains, locus YPR163C, strain tif3, hits give low values 0.957 | S. cerevisiae deletion strains, locus YPR167C, strain met16, hits give low values 0.962 | S. cerevisiae deletion strains, strain wtn01, hits give low values 0.971 | S. cerevisiae strains, strain wild type, hits give low values 0.968
